According to PubChem BioAssay:
Activity calls are given as the source filed them. Unless noted, how the calls were made is not given here.

What was measured:
[1] = tested on: XIP peptide (Xip251-270) binding; experiment: small-molecule binders of XIP peptide, primary screen, biochemical, small-molecule microarray, fluorescence 635/667 nm, 0.1 µg/mL protein (AID 1182); conditions: fluorescent protein binding, 635 nm, higher = more signal, called active from +8 up or from −8 down
XIP peptide (Xip251-270) = experiment: small-molecule binders of XIP peptide, primary screen, biochemical, small-molecule microarray, fluorescence 635/667 nm, 0.5 µg/mL protein (AID 1183); conditions: small-molecule microarray binding, fluorescence 635 nm; higher = more signal
[2] = Plasmodium falciparum growth inhibition, primary screen, strain 3D7, DAPI fluorescence, 100 nL (AID 1184);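 further: parasites grown inside human red blood cells in medium with human serum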; conditions: P. falciparum 3D7 growth, 3 d, higher = more signal
[3] = target: Homeobox protein Hox-A13 (Mus musculus) (UniProt Q62424); experiment: inhibitors of HoxA13-DNA binding, primary screen, biochemical, fluorescence polarization, labeled oligonucleotide (AID 1185); conditions: 15 min, higher = more signal, called active from +8 up or from −8 down
Sequence of Homeobox protein Hox-A13 (Mus musculus) (Q62424 whole entry, looked up): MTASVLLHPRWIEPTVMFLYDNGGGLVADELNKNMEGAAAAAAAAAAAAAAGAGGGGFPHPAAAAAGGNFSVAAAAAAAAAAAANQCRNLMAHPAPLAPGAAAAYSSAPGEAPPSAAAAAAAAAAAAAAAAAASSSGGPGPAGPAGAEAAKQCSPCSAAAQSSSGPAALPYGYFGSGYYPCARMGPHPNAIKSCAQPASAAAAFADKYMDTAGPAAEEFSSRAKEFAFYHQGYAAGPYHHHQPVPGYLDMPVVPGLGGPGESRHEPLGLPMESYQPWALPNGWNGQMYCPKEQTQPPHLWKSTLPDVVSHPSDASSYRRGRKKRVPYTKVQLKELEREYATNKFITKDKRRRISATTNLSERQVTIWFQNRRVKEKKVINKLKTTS

[4] = inhibitors of hydroxyurea-induced Chk1 phosphorylation, primary screen, imaging, HeLa, phospho-Chk1 antibody, percent positive cells (AID 1186); conditions: hydroxyurea-induced phospho-Chk1 immunofluorescence imaging, higher = more signal
[5] = inhibitors of hydroxyurea-induced Chk1 phosphorylation, primary screen, imaging, HeLa, phospho-Chk1 nuclear intensity (AID 1187); conditions: hydroxyurea-induced phospho-Chk1 immunofluorescence imaging, higher = more signal

SMILES | composite z-score [1] | composite z-score (XIP peptide (Xip251-270)) | z-score [2] | z-score [3] | z-score [4] | z-score [5]
CC(C)N1C(=O)C[C@@](C(=O)O)(c2ccc([N+](=O)[O-])cc2)[C@H]1c1ccc(CO)cc1 | 1.04 (inactive) | 0.916 | -0.352 | -2.9 (inactive) | -0.198 (inactive) | -0.0057 (inactive)
CCCC[C@@H](O)C1=C(COC)C[C@H]2C(=O)N(C)C(=O)[C@H]2[C@H]1CO | -0.703 (inactive) | 0.336 | -0.68 | -1.8 (inactive) | -0.476 (inactive) | 0.0423 (inactive)
CCCNC(=O)[C@@H]1c2ccccc2C(=O)N(Cc2ccc(OC(F)(F)F)cc2)[C@H]1c1ccc(CO)cc1 | 0.688 (inactive) | 0.835 | -0.997 | -3 (inactive) | -0.615 (inactive) | -0.366 (inactive)
O=C1OCCC=C[C@H]2OC34C=CCN(c5ccc6ccccc6c5)C(=O)[C@H]3N(CCCO)C(=O)[C@@H]4C12 (stereo not given in full) | -0.725 (inactive) | -0.617 | -1.83 | -2.31 (inactive) | -0.292 (inactive) | -0.64 (inactive)
CC(C)C[C@@H]1NC(=O)[C@@H]2C[C@H](C(=O)NCCCCCCN)[C@H](c3cccc(OCCO)c3)N2C1=O | 1.6 (inactive) | 0.891 | -0.969 | -3.79 (inactive) | -0.349 (inactive) | -0.207 (inactive)
CN(C)C(=O)[C@@]1(Cc2ccccc2)N=C(c2ccc(OCCCO)cc2)O[C@H]1c1ccccc1 | 1.66 (inactive) | 0.444 | -1.58 | -6.14 (inactive) | -0.499 (inactive) | -0.304 (inactive)
CCOC(=O)C[C@H]1[C@H](OC(=O)c2ccc(C(=O)c3ccccc3)cc2)[C@@H](NC(=O)c2ccc3ccccc3n2)c2cc(OCCCO)ccc2N1C(=O)Cc1ccc(OC)cc1 | -0.667 (inactive) | -0.219 | -2.69 | -0.833 (inactive) | -0.824 (inactive) | -0.835 (inactive)
CCOC(=O)C[C@H]1[C@H](OC(=O)c2cc3ccccc3oc2=O)[C@@H](NC(=O)CC(C)C)c2cc(OCCCO)ccc2N1C(=O)c1ccc2ccccc2n1 | 2.46 (inactive) | 0.46 | -0.533 | -4.43 (inactive) | -0.121 (inactive) | -0.507 (inactive)
COc1ccc(C#Cc2ccc3c(c2)[C@]2(C(=O)N3)[C@H](C(=O)O)[C@H]3C(=O)O[C@H](c4ccccc4)[C@H](c4ccccc4)N3[C@@H]2c2ccc(O)cc2)cc1 | 1.14 (inactive) | -0.516 | -1.47 | -6.25 (inactive) | -0.366 (inactive) | -0.651 (inactive)
C#Cc1cc2ccccc2oc1=O | 0.151 (inactive) | 0.35 | -0.744 | -1.51 (inactive) | 0.318 (inactive) | -0.6 (inactive)
COCCOC(=O)N1C(=O)[C@@]2(c3cc(C#CCNC(N)=O)ccc31)[C@H](C(N)=O)[C@H]1C(=O)O[C@H](c3ccccc3)[C@H](c3ccccc3)N1[C@@H]2c1ccccc1OCCO | 0.253 (inactive) | 0.485 | 0.0701 | -2.45 (inactive) | 0.0661 (inactive) | 0.588 (inactive)
COCCOC(=O)N1C(=O)[C@@]2(c3cc(C#CCC(C(=O)OC)C(=O)OC)ccc31)[C@H](c1ccc(OCCO)cc1)N1[C@H](c3ccccc3)[C@H](c3ccccc3)OC(=O)[C@H]1[C@@H]2C(=O)N1CCc2cc(OC)c(OC)cc2C1 | 1.24 (inactive) | 0.727 | -2 | 2.86 (inactive) | -0.0277 (inactive) | 0.246 (inactive)
O=C1[C@H]2C=C(I)[C@H](C[C@@H]2OCCOCCO)[C@@]12CO2 | 0.0014 (inactive) | -0.0714 | 0.79 | 0.122 (inactive) | 0.363 (inactive) | 0.401 (inactive)
CCCCC(=C=CC[C@H](O)c1ccc(OCCO)cc1)CCO | 0.0643 (inactive) | 0.256 | -1.17 | -4.31 (inactive) | -0.373 (inactive) | -0.317 (inactive)
C=CCOC(=O)[C@@]1(Cc2ccccc2)C[C@H]2CO[C@H](c3ccc(OC)cc3)N2C1=O | -0.373 (inactive) | -0.0614 | -0.829 | -3.45 (inactive) | -0.0248 (inactive) | -0.386 (inactive)
CCCC#C[Si](O[C@H](CC)c1cn([C@H](C)c2ccccc2)nn1)(C(C)C)C(C)C | 0.062 (inactive) | 0.78 | -0.285 | -0.652 (inactive) | -0.673 (inactive) | -0.399 (inactive)
CC1CC/C=C\[C@H]2OC34C=CCN(C(C)(C)C)C(=O)[C@H]3N(CCCCCO)C(=O)[C@@H]4C2C(=O)O1 (stereo not given in full) | 0.28 (inactive) | -0.48 | -0.375 | -4.58 (inactive) | 0.139 (inactive) | 0.408 (inactive)
O=C(Cc1ccccc1)[C@H]1C2C=CCCC(c3ccccc3)=C2CN1Cc1ccccc1 (stereo not given in full) | 1.11 (inactive) | -0.0929 | 0.979 | -2.16 (inactive) | -0.171 (inactive) | 0.213 (inactive)

SMILES | composite z-score [1] | composite z-score (XIP peptide (Xip251-270)) | z-score [2] | z-score [3] | z-score [4] | z-score [5]
O[C@@H](Cc1ccccc1)[C@@H](/C=C/C1CC1)N(CC#Cc1ccccc1)Cc1ccccc1Br | -0.112 (inactive) | 0.13 | -2.81 | -0.167 (inactive) | -0.36 (inactive) | -0.214 (inactive)
CN(C)CCCCCCNC(=O)[C@@H]1C[C@@H]2C(=O)N3CCC[C@H]3C(=O)N2[C@@H]1c1cccc(OCCO)c1 | 2.52 (inactive) | 0.872 | 0.517 | -2.94 (inactive) | 0.0537 (inactive) | -0.055 (inactive)
COc1cc2c(cc1O)C(c1cccs1)N(Cc1cc3c(cc1Br)OCO3)CC2 (stereo not given) | -0.177 (inactive) | 0.867 | -1.57 | -1.01 (inactive) | -0.117 (inactive) | 0.128 (inactive)
CCOC(=O)C=Cc1cccc(C)c1O | 2.79 (inactive) | 0.159 | -1.44 | 0.534 (inactive) | -0.193 (inactive) | 0.0058 (inactive)
CC(C)c1ccc(NN2C(C(O)c3ccc(F)cc3)C=CC3C(=O)N(c4ccccc4)C(=O)C32)cc1 (stereo not given) | 0.344 (inactive) | 0.774 | -0.344 | -1.93 (inactive) | 0.51 (inactive) | 0.374 (inactive)
CC1CC/C=C\[C@H]2OC34C=CCN(C(C)C)C(=O)[C@H]3N(CCO)C(=O)[C@@H]4C2C(=O)O1 (stereo not given in full) | -0.319 (inactive) | -0.472 | -1.22 | -2.91 (inactive) | 0.147 (inactive) | 0.0498 (inactive)
CCCCCN1CC=CC23O[C@@H]4C=CCCOC(=O)C4[C@H]2C(=O)N(CCCCCCO)[C@@H]3C1=O (stereo not given in full) | 0.592 (inactive) | -0.199 | -0.103 | -4.59 (inactive) | -0.0991 (inactive) | 0.155 (inactive)
COc1ccc([Si](C)(C)[C@@H]2[C@@H](CC(=O)N3CCC[C@H]3CO)O[C@]3(C(=O)N(Cc4cccc(N5C(=O)COc6ccccc65)c4)c4ccccc43)[C@H]2C)cc1 | 0.527 (inactive) | 0.608 | -0.317 | -2.42 (inactive) | -0.167 (inactive) | -0.614 (inactive)
NC(=O)NCC#Cc1ccc2c(c1)[C@]1(C(=O)N2)[C@H](c2ccccc2OCCO)N2[C@H](c3ccccc3)[C@H](c3ccccc3)OC(=O)[C@H]2[C@@H]1C(=O)O | 0.654 (inactive) | 0.418 | -0.373 | -7.04 (inactive) | 0.109 (inactive) | 0.239 (inactive)
COCC(=C=CC[C@H](O)c1ccc(OCCO)cc1)CCO | 0.407 (inactive) | -0.252 | -2.93 | -3.28 (inactive) | -0.638 (inactive) | -0.571 (inactive)
CCOC(=O)C[C@H]1[C@H](OC(=O)c2ccc(C(=O)c3ccccc3)cc2)[C@@H](NC(=O)c2ccc(-c3ccccc3)cc2)c2cc(OCCCO)ccc2N1C(=O)Cc1ccc(OC)cc1 | -0.555 (inactive) | -0.187 | -0.75 | -1.41 (inactive) | 0.0183 (inactive) | 0.25 (inactive)
CCCCCCCCCC(O)C1C=CC2C(=O)N(c3ccccc3)C(=O)C2N1Nc1cc(OC)c(OC)c(OC)c1 (stereo not given) | -0.26 (inactive) | 0.206 | -0.412 | -2.06 (inactive) | 0.297 (inactive) | 0.0284 (inactive)
CCOC(=O)C[C@H]1[C@H](OC(=O)c2ccccc2-c2ccccc2)[C@@H](NC(=O)c2ccc3ccccc3n2)c2cc(OCCCO)ccc2N1C(=O)Cc1ccc(OC)cc1 | -0.0195 (inactive) | -0.203 | -1.64 | -2.31 (inactive) | 0.332 (inactive) | -0.135 (inactive)
[N-]=[N+]=Nc1ccccc1[C@@H]1OC(c2ccc(OCCCO)cc2)=N[C@]1(Cc1ccccc1)C(=O)N1CCCCC1 | 3.82 (inactive) | 0.806 | -2.38 | -4.3 (inactive) | -0.23 (inactive) | -0.606 (inactive)
CCCC=C(CCC)[C@@H](NS(=O)(=O)CC12CCC(CC1=O)C2(C)C)c1ccc(C(=O)OC)cc1 (stereo not given in full) | -0.341 (inactive) | 0.316 | -0.384 | -2.11 (inactive) | -0.225 (inactive) | -0.276 (inactive)
CCCC=C(CCC)[C@@H](NC(=O)c1cccs1)c1ccc(C(=O)OC)cc1 | -0.185 (inactive) | 0.285 | -0.417 | -0.907 (inactive) | -0.255 (inactive) | -0.354 (inactive)
O=C(NCCN1CCOCC1)[C@@H]1c2ccccc2C(=O)N(Cc2ccccc2Cl)[C@H]1c1ccc(CO)cc1 | -0.121 (inactive) | -0.209 | -0.879 | -4.26 (inactive) | -0.0685 (inactive) | 0.227 (inactive)
